# According to PubChem BioAssay (Tox21):
# Results filed as inconclusive are left out. Where a call stands in place of a potency, no number is given. The source made the active and inactive calls. Unless noted, calls come from the whole dose curve.
# Assays:
# [1] = biological target: Acetylcholinesterase (Homo sapiens) (UniProt P22303); test: Acetylcholinesterase (AChE) small molecule antagonists: colormetric cell-based qHTS assay (AID 1347395); note: nearly all actives have a fitted effect of over 30% in size; note: potency is the fitted concentration of half-maximal effect
# Acetylcholinesterase (Homo sapiens), sequence (P22303 whole entry, looked up): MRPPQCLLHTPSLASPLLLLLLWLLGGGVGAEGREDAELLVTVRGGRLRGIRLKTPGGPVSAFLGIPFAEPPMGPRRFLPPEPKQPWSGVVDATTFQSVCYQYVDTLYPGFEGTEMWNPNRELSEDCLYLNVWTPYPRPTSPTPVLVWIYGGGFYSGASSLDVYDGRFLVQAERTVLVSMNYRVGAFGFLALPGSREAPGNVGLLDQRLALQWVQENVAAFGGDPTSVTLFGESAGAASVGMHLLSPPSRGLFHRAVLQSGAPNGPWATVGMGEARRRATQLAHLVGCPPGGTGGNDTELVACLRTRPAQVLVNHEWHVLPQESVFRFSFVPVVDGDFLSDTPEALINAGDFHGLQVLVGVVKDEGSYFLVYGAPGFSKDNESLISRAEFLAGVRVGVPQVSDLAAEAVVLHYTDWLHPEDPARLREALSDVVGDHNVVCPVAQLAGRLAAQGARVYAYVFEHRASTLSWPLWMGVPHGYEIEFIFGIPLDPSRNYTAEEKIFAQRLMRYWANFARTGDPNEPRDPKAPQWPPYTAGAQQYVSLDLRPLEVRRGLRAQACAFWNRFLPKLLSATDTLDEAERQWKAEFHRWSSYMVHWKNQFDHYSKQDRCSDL
# Method in brief: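 Endogenous AChE of human neuroblastoma SH-SY5Y cells was measured with an Ellman-type DTNB/acetylthiocholine mix. Compound pretreatment lasted 30 min at 37 C; substrate reaction ran 90 min at 37 C.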
# [2] = biological target: Acetylcholinesterase (Homo sapiens) (UniProt P22303); test: Acetylcholinesterase (AChE) small molecule antagonists: enzyme-based qHTS assay (AID 1347397); settings: Potency: AChE enzyme activity inhibition; outcome: AChE enzyme activity inhibition; note: nearly all actives have a fitted effect of over 55% in size
# Method in brief: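 Absorbance-based detection of thiocholine with DTNB served as the read-out. Recombinant human AChE was exposed to compound for 30 min at RT before a 10 min RT incubation with acetylthiocholine.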
# [3] = biological target: Acetylcholinesterase (Homo sapiens) (UniProt P22303); test: Acetylcholinesterase (AChE) small molecule antagonists: fluorescence cell-based qHTS assay (AID 1347398); settings: Potency: AChE activity; outcome: AChE activity; note: nearly all actives have a fitted effect of over 50% in size
# Method in brief: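 Fluorimetric cell-based assay: intact SH-SY5Y cells, 30 min compound preincubation at 37 C, acetylthiocholine substrate with thiol probe Thiolite Green, 40 min RT development, fluorescence 490/520 nm.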
# [4] = biological target: Acetylcholinesterase (Homo sapiens) (UniProt P22303); test: Acetylcholinesterase (AChE) small molecule antagonists: enzyme-based qHTS assay with human liver microsomes (AID 1347399); settings: Potency: qHTS inhibition; outcome: qHTS inhibition; note: nearly all actives have a fitted effect of over 60% in size
# Method in brief: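 Recombinant human AChE (50 mU/mL in the enzyme mix) and human liver microsomes (0.25 mg/mL final) were preincubated with compound and NADPH (0.25 mg/mL final) for 30 min at 37 C. Acetylthiocholine/DTNB was then added; thiocholine was read colorimetrically after 10 min at room temperature.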
# [5] = biological target: Glucocorticoid receptor (Homo sapiens) (UniProt P04150); test: qHTS assay to identify small molecule antagonists of the glucocorticoid receptor (GR) signaling pathway (AID 720692; active = well fitted inhibition curve with a large enough effect in the signal ratio in the repeat runs, not every such curve was filed as active; the % refers to the signal ratio)
# Glucocorticoid receptor (Homo sapiens), sequence (P04150 whole entry, looked up): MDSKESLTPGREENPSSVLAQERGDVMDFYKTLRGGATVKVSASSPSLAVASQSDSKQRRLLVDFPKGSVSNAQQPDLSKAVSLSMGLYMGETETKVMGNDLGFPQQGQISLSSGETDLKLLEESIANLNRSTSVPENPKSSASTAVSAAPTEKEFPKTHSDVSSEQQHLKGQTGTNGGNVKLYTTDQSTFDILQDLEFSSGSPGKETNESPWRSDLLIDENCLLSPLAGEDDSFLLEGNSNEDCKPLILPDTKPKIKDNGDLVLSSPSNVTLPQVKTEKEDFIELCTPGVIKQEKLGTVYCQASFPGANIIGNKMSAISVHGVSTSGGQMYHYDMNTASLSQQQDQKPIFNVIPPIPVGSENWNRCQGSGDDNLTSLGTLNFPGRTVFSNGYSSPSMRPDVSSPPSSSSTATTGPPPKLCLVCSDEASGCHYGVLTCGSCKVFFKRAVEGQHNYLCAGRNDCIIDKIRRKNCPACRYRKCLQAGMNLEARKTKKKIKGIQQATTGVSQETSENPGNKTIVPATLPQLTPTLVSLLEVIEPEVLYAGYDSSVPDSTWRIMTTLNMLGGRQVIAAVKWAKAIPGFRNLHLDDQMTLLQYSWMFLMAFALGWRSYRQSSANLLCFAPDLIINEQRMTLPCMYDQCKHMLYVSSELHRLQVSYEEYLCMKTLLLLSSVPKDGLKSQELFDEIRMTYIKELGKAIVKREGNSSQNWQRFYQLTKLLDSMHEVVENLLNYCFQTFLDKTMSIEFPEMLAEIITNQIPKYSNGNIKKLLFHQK
# Method in brief: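 Inhibition of glucocorticoid signalling is measured in HeLa cells with a GRE-controlled beta-lactamase reporter; cells are co-treated with compound and 5 nM dexamethasone (final) for 18 h before FRET substrate readout.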
# [6] = qHTS assay for small molecule agonists of the p53 signaling pathway (AID 651631); note: nearly all actives have a fitted effect of over 15% in size
# Method in brief: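 HCT-116 p53RE-bla reporter line, 16 h compound treatment at 37 °C, then fluorescence after 2 h with B/G FRET substrate.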
# [7] = biological target: Aromatase (Homo sapiens) (UniProt P11511); test: qHTS assay to identify aromatase inhibitors (AID 743083; active = well fitted inhibition curve with a large enough effect in the repeat runs; note: series mostly up to about 70 µM; nearly all actives have a fitted effect of over 55% in size)
# Aromatase (Homo sapiens), sequence (P11511 whole entry, looked up): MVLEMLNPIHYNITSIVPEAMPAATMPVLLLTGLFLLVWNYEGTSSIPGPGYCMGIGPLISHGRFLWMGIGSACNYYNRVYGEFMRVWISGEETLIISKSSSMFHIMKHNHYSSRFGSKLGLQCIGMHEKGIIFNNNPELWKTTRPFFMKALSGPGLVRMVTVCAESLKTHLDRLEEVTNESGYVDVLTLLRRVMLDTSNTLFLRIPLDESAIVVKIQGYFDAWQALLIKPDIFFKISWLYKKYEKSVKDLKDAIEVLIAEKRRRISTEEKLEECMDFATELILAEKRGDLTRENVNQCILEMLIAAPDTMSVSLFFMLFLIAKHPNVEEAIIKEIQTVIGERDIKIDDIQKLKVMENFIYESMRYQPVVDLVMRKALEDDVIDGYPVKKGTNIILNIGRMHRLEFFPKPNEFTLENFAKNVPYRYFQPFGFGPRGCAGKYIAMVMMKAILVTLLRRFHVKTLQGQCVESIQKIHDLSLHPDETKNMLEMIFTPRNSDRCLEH
# [8] = qHTS assay for small molecule activators of the heat shock response signaling pathway (AID 743210; active = well fitted activation curve with a large enough effect in the signal ratio in the repeat runs, with a control signal flat, not every such curve was filed as active; the % refers to the signal ratio;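 note: HeLa cells with beta-lactamase reporter driven by heat shock elements; series mostly up to about 63 µM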)
# Method in brief: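 In HSE-bla HeLa cells, 5 h compound incubation (37 C) precedes addition of LiveBLAzer B/G substrate; after 2.5 h at room temperature, fluorescence intensity indicates reporter induction.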
# [9] = biological target: Peroxisome proliferator-activated receptor delta (Homo sapiens) (UniProt Q03181); test: qHTS assay to identify small molecule antagonists of the peroxisome proliferator-activated receptor delta (PPARd) signaling pathway (AID 743215; active = well fitted inhibition curve with a large enough effect in the signal ratio in the repeat runs, not every such curve was filed as active; the % refers to the signal ratio;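 note: cells stimulated with agonist L165041 at 300 nM final during compound exposure; series mostly up to about 62 µM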)
# Peroxisome proliferator-activated receptor delta (Homo sapiens), sequence (Q03181 whole entry, looked up): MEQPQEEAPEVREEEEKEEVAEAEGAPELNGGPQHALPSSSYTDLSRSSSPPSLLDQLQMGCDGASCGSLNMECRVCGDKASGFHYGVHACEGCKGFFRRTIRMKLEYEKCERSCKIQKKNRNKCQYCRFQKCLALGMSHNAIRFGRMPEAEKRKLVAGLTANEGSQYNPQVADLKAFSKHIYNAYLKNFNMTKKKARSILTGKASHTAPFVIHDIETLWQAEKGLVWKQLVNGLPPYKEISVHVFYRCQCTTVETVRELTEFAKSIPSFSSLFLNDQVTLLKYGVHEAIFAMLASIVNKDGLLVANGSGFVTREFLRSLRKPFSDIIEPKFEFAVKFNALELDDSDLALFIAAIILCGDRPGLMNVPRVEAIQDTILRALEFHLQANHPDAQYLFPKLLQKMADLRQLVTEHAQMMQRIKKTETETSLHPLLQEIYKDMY
# Method in brief: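 HEK293H UAS-bla, PPARd; agonist L165041 300 nM final with cpd in DMSO; 37 C 17 h; FRET substrate, RT 2 h; fluorescence intensity.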
smiles,measurement,setting,value
CCN(CC)CCOc1ccc(Cc2ccccc2)cc1,Potency,[1],inactive
same,Potency,[2],inactive
same,Potency,[3],inactive
same,Potency,[4],inactive
O=C(CCS)OCC(COC(=O)CCS)(COC(=O)CCS)COC(=O)CCS,Potency,[1],inactive
same,Potency,[2],inactive
same,Potency,[3],inactive
same,Potency,[4],inactive
CCCC(=O)C(=O)O,Potency,[1],inactive
same,Potency,[2],inactive
same,Potency,[3],inactive
same,Potency,[4],inactive
CCCCOc1ccc(CC(=O)NO)cc1,Potency,[1],inactive
same,Potency,[2],inactive
same,Potency,[3],inactive
same,Potency,[4],inactive
CC(C)O,Potency,[1],inactive
same,Potency,[2],inactive
same,Potency,[3],inactive
same,Potency,[4],inactive
C=CCCC(=O)O,Potency,[1],inactive
same,Potency,[2],inactive
same,Potency,[3],inactive
same,Potency,[4],inactive
CN1CCC(N(Cc2cccs2)c2ccccc2)CC1,Potency,[5],inactive
same,Potency,[1],inactive
same,Potency,[2],inactive
same,Potency,[3],inactive
same,Potency,[4],inactive
CCNC(=O)C1CC(C)CCC1C(C)C (centres undefined),Potency,[1],inactive
same,Potency,[2],inactive
same,Potency,[3],inactive
same,Potency,[4],inactive
COC(=O)C(C)(C)C,Potency,[1],inactive
same,Potency,[2],inactive
same,Potency,[3],inactive
same,Potency,[4],inactive
O=C(CCOCCOCCOCCOCCC(=O)Nc1c(I)cc(I)c(C(=O)O)c1I)Nc1c(I)cc(I)c(C(=O)O)c1I,Potency,[1],inactive
same,Potency,[2],inactive
same,Potency,[3],inactive
same,Potency,[4],inactive
CCOc1ccc2ccccc2c1C(=O)N[C@@H]1C(=O)N2[C@@H]1SC(C)(C)[C@@H]2C(=O)O,Potency,[1],inactive
same,Potency,[2],inactive
same,Potency,[3],inactive
same,Potency,[4],inactive
CC(=O)CC(C)C,Potency,[6],inactive
same,Potency,[7],inactive
same,outcome,[8],inactive
same,Potency,[1],inactive
same,Potency,[2],inactive
same,Potency,[3],inactive
same,Potency,[4],inactive
C1CCC2(CCCCO2)OC1,Potency,[1],inactive
same,Potency,[2],inactive
same,Potency,[3],inactive
same,Potency,[4],inactive
C=CS(=O)(=O)O,Potency,[1],inactive
same,Potency,[2],inactive
same,Potency,[3],inactive
same,Potency,[4],inactive
CO[Si](CCCS)(OC)OC,Potency,[1],inactive
same,Potency,[2],inactive
same,Potency,[3],inactive
same,Potency,[4],inactive
COc1ccc(-c2cc(=S)ss2)cc1,Potency,[1],inactive
same,Potency,[2],inactive
same,Potency,[3],inactive
same,Potency,[4],inactive
CC(C)(C)NSc1nc2ccccc2s1,Potency,[1],inactive
same,Potency,[2],inactive
same,Potency,[4],inactive
C[C@@H](c1ncncc1F)C(O)(Cn1cncn1)c1ccc(F)cc1F (some centres undefined),Potency,[1],inactive
same,Potency,[2],inactive
same,Potency,[3],inactive
same,Potency,[4],inactive
C[N+]12CCC(CC1)C(OC(=O)C(O)(c1ccccc1)c1ccccc1)C2 (centres undefined),Potency,[6],inactive
same,Potency,[5],inactive
same,Potency,[7],inactive
same,outcome,[9],inactive
same,Potency,[1],inactive
same,Potency,[2],inactive
same,Potency,[3],inactive
same,Potency,[4],inactive
Cc1ccc(N)cc1[N+](=O)[O-],Potency,[6],inactive
same,Potency,[7],inactive
same,Potency,[1],inactive
same,Potency,[2],inactive
same,Potency,[3],inactive
same,Potency,[4],inactive
COc1ccc(C(=O)c2ccc(OC)cc2O)c(O)c1,Potency,[1],inactive
same,Potency,[2],inactive
same,Potency,[3],inactive
same,Potency,[4],inactive
CCCC(=O)C(CC)Sc1ccoc1C (centres undefined),Potency,[1],inactive
same,Potency,[2],inactive
same,Potency,[3],inactive
same,Potency,[4],inactive
CCOC(=O)C(Br)c1ccccc1 (centres undefined),Potency,[1],71 µM (active)
same,Potency,[2],inactive
same,Potency,[4],inactive
COC(=O)C1=C(C)NC(COC(N)=O)=C(C(=O)OC(C)C)C1c1cccc(Cl)c1Cl (centres undefined),Potency,[1],inactive
same,Potency,[2],inactive
same,Potency,[3],inactive
same,Potency,[4],inactive
NNc1nc(-c2ccc(N)cc2)cs1,Potency,[1],inactive
same,Potency,[2],inactive
same,Potency,[3],inactive
same,Potency,[4],inactive
O=C(O)c1cccc(C(F)(F)F)c1,Potency,[1],inactive
same,Potency,[2],inactive
same,Potency,[3],inactive
same,Potency,[4],inactive
COc1ccc(C(=O)Nc2ccccc2)cc1[N+](=O)[O-],Potency,[1],35.9 µM (active)
same,Potency,[2],inactive
same,Potency,[4],inactive
CC(=O)[C@]1(O)Cc2c(O)c3c(c(O)c2[C@@H](O[C@H]2C[C@H](N)[C@H](O)[C@H](C)O2)C1)C(=O)c1ccccc1C3=O,Potency,[1],17.4 µM (active)
same,Potency,[2],inactive
same,Potency,[4],inactive
CCOCC(C)O (centres undefined),Potency,[1],inactive
same,Potency,[2],inactive
same,Potency,[4],inactive
C=CCc1ccccc1OCC(O)CNC(C)C (centres undefined),Potency,[1],inactive
same,Potency,[2],inactive
same,Potency,[4],inactive
CN(C(=O)c1c(O)c2ccccc2n(C)c1=O)c1ccccc1,Potency,[1],inactive
same,Potency,[2],inactive
same,Potency,[4],inactive
CCN(CC)CCOc1ccc(C(O)(Cc2ccc(Cl)cc2)c2ccc(C)cc2)cc1 (centres undefined),Potency,[1],inactive
same,Potency,[2],inactive
same,Potency,[4],inactive
Nc1nc2ccccc2n1Cc1ccc(F)cc1,Potency,[1],inactive
same,Potency,[2],inactive
same,Potency,[4],inactive
CCc1nn(CCCN2CCN(c3cccc(Cl)c3)CC2)c(=O)n1CCOc1ccccc1,Potency,[1],inactive
same,Potency,[2],inactive
same,Potency,[4],inactive
c1ccc([C@H]2CN3CCSC3=N2)cc1,outcome,[1],inactive
same,outcome,[2],inactive
same,outcome,[4],inactive
Cc1ccc(NC(=O)c2ccc(CN3CCN(C)CC3)cc2)cc1Nc1nccc(-c2cccnc2)n1,Potency,[1],inactive
same,Potency,[2],inactive
same,Potency,[4],inactive
O=CCCc1ccccc1,Potency,[1],inactive
same,Potency,[2],inactive
same,Potency,[4],inactive
NC/C=C/C(=O)O,Potency,[1],inactive
same,Potency,[2],inactive
same,Potency,[4],inactive
Nc1cc(C(Cl)=C(Cl)Cl)c(S(N)(=O)=O)cc1S(N)(=O)=O,Potency,[1],inactive
same,Potency,[2],inactive
same,Potency,[4],inactive
Cc1ccccc1C(=O)O,Potency,[1],inactive
same,Potency,[2],inactive
same,Potency,[4],inactive
